The campaign covered roughly 5,500 compounds. About 2,000 (36%) were called active. Not shown: some 18% with an inconclusive outcome. Cut-off read from the data, not from the text of the source: active = normalized growth mostly below about 0.91 (no sharp cut-off); inconclusive = no clear call, values can overlap the other calls; inactive = mostly above about 0.92. The list shows a part of the results.
Experiment: chemical genetic growth profiling, strain panel (AID 1159580);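 note: tested at 20 µM; growth read once vehicle control cultures reached saturation at 30 °C; 1 = growth at the plate median or of vehicle wells; lower values mean less growth of the strain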
Conditions: growth OD
[1] = S. cerevisiae deletion strains, locus YJR075W, strain HOC1, stronger effect = lower value
[2] = S. cerevisiae deletion strains, locus YMR307W, strain GAS1, stronger effect = lower value
[3] = S. cerevisiae deletion strains, locus YDL101C, strain DUN1, stronger effect = lower value
[4] = S. cerevisiae deletion strains, locus YHR030C, strain SLT2, stronger effect = lower value
[5] = S. cerevisiae deletion strains, locus YJL095W, strain BCK1, stronger effect = lower value
[6] = S. cerevisiae deletion strains, locus YOR061W, strain CKA2, stronger effect = lower value

Measured: normalized growth

O=[N+]([O-])c1ccc(CSc2ncnc3c2ncn3[C@@H]2O[C@H](CO)[C@H](O)C2O)cc1 (stereo partly drawn)
inactive: S. cerevisiae deletion strains, locus YAL013W, strain DEP1, stronger effect = lower value 1.01 | S. cerevisiae deletion strains, locus YAL040C, strain CLN3, stronger effect = lower value 1.01 | S. cerevisiae deletion strains, locus YCL061C, strain MRC1 (second series), stronger effect = lower value 1.01 | S. cerevisiae deletion strains, locus YDR363W, strain ESC2, stronger effect = lower value 1.01 | S. cerevisiae deletion strains, locus YER002W, strain NOP16, stronger effect = lower value 0.997 | [1] 1.01 | [2] 0.996 | S. cerevisiae deletion strains, locus YNL175C, strain NOP13, stronger effect = lower value 1.01 | S. cerevisiae deletion strains, locus YNL197C, strain WHI3, stronger effect = lower value 1.01 | S. cerevisiae deletion strains, locus YNL224C, strain SQS1, stronger effect = lower value 1 | S. cerevisiae deletion strains, locus YNL322C, strain KRE1, stronger effect = lower value 1.01 | S. cerevisiae deletion strains, locus YOR083W, strain WHI5 (second series), stronger effect = lower value 0.992 | S. cerevisiae deletion strains, locus YPL055C, strain LGE1, stronger effect = lower value 1.01 | S. cerevisiae deletion strains, locus YPL241C, strain CIN2, stronger effect = lower value 1.01

CC1(C)C(O)CC(O)C2(C)C1CC(=O)C1(C)C2CCC2(C)C(C(=O)O)OC(=O)C3OC321 (stereo not drawn)
inactive: S. cerevisiae deletion strains, locus YBR021W, strain FUR4, stronger effect = lower value 1.01 | S. cerevisiae deletion strains, locus YBR229C, strain ROT2, stronger effect = lower value 1.01 | S. cerevisiae deletion strains, locus YCL029C, strain bik1, stronger effect = lower value 0.996 | S. cerevisiae deletion strains, locus YDL035C, strain GPR1, stronger effect = lower value 1.01 | S. cerevisiae deletion strains, locus YDL074C, strain BRE1, stronger effect = lower value 1 | [3] 1.01 | S. cerevisiae deletion strains, locus YDL185W, strain tfp1, stronger effect = lower value 0.984 | S. cerevisiae deletion strains, locus YDL192W, strain arf1, stronger effect = lower value 1 | S. cerevisiae deletion strains, locus YDR101C, strain arx1, stronger effect = lower value 1 | S. cerevisiae deletion strains, locus YDR150W, strain NUM1, stronger effect = lower value 1.02 | S. cerevisiae deletion strains, locus YDR162C, strain NBP2, stronger effect = lower value 1.03 | S. cerevisiae deletion strains, locus YDR318W, strain mcm21, stronger effect = lower value 1 | S. cerevisiae deletion strains, locus YDR388W, stronger effect = lower value 1 | S. cerevisiae deletion strains, locus YDR502C, strain sam2, stronger effect = lower value 1.02 | S. cerevisiae deletion strains, locus YEL061C, strain CIN8, stronger effect = lower value 1 | S. cerevisiae deletion strains, locus YER110C, stronger effect = lower value 0.995 | S. cerevisiae deletion strains, locus YER155C, strain BEM2, stronger effect = lower value 1.01 | S. cerevisiae deletion strains, locus YER167W, strain BCK2, stronger effect = lower value 1.01 | S. cerevisiae deletion strains, locus YGL078C, strain dbp3, stronger effect = lower value 0.996 | S. cerevisiae deletion strains, locus YGL086W, strain mad1, stronger effect = lower value 1.01 | S. cerevisiae deletion strains, locus YGL248W, strain PDE1, stronger effect = lower value 1.01 | S. cerevisiae deletion strains, locus YGR135W, strain pre9, stronger effect = lower value 1.01 | S. cerevisiae deletion strains, locus YGR229C, strain SMI1, stronger effect = lower value 1.01 | S. cerevisiae deletion strains, locus YGR252W, strain gcn5, stronger effect = lower value 0.974 | [4] 1.01 | S. cerevisiae deletion strains, locus YHR079C, strain IRE1 (second series), stronger effect = lower value 0.994 | S. cerevisiae deletion strains, locus YHR094C, strain hxt1, stronger effect = lower value 1.01 | S. cerevisiae deletion strains, locus YHR129C, strain ARP1, stronger effect = lower value 1.01 | S. cerevisiae deletion strains, locus YHR200W, strain rpn10, stronger effect = lower value 1 | S. cerevisiae deletion strains, locus YIL066C, strain RNR3, stronger effect = lower value 1.02 | S. cerevisiae deletion strains, locus YIL073C, strain SPO22, stronger effect = lower value 1.03 | S. cerevisiae deletion strains, locus YIL125W, strain kgd1, stronger effect = lower value 0.994 | S. cerevisiae deletion strains, locus YIR030C, strain dcg1, stronger effect = lower value 0.999 | [5] 1.02 | S. cerevisiae deletion strains, locus YJL134W, strain LCB3, stronger effect = lower value 1.01 | S. cerevisiae deletion strains, locus YJL168C, strain set2, stronger effect = lower value 0.985 | S. cerevisiae deletion strains, locus YJL187C, strain SWE1 (second series), stronger effect = lower value 1.01 | S. cerevisiae deletion strains, locus YJR043C, strain POL32, stronger effect = lower value 1.02 | [1] 1.01 | S. cerevisiae deletion strains, locus YKL009W, strain mrt4, stronger effect = lower value 0.986 | S. cerevisiae deletion strains, locus YKL068W, stronger effect = lower value 1 | S. cerevisiae deletion strains, locus YKL085W, strain MDH1 (second series), stronger effect = lower value 1 | S. cerevisiae deletion strains, locus YKL085W, strain MDH1, stronger effect = lower value 1 | S. cerevisiae deletion strains, locus YKR001C, strain vps1, stronger effect = lower value 0.99 | S. cerevisiae deletion strains, locus YLR039C, strain RIC1, stronger effect = lower value 1.03 | S. cerevisiae deletion strains, locus YLR058C, strain SHM2, stronger effect = lower value 1.01 | S. cerevisiae deletion strains, locus YLR102C, strain apc9, stronger effect = lower value 0.998 | S. cerevisiae deletion strains, locus YLR262C, strain YPT6, stronger effect = lower value 1 | S. cerevisiae deletion strains, locus YLR268W, strain sec22, stronger effect = lower value 1.01 | S. cerevisiae deletion strains, locus YLR330W, strain CHS5, stronger effect = lower value 1.01 | S. cerevisiae deletion strains, locus YLR342W, strain FKS1 (second series), stronger effect = lower value 1 | S. cerevisiae deletion strains, locus YLR371W, strain rom2, stronger effect = lower value 1.01 | S. cerevisiae deletion strains, locus YLR418C, strain cdc73, stronger effect = lower value 1 | S. cerevisiae deletion strains, locus YML016C, strain PPZ1, stronger effect = lower value 1.01 | S. cerevisiae deletion strains, locus YML032C, strain rad52, stronger effect = lower value 1.01 | S. cerevisiae deletion strains, locus YML124C, strain tub3, stronger effect = lower value 1 | S. cerevisiae deletion strains, locus YMR078C, strain ctf18, stronger effect = lower value 0.984 | S. cerevisiae deletion strains, locus YMR223W, strain ubp8, stronger effect = lower value 1.01 | S. cerevisiae deletion strains, locus YMR263W, strain SAP30, stronger effect = lower value 1.01 | [2] 0.99 | S. cerevisiae deletion strains, locus YNL067W, strain RPL9B, stronger effect = lower value 1.02 | S. cerevisiae deletion strains, locus YNL128W, strain TEP1, stronger effect = lower value 1.02 | S. cerevisiae deletion strains, locus YNL153C, strain GIM3, stronger effect = lower value 1.01 | S. cerevisiae deletion strains, locus YNL233W, strain BNI4, stronger effect = lower value 1 | S. cerevisiae deletion strains, locus YNL250W, strain rad50, stronger effect = lower value 0.999 | S. cerevisiae deletion strains, locus YNL271C, strain bni1, stronger effect = lower value 0.993 | S. cerevisiae deletion strains, locus YNL298W, strain CLA4, stronger effect = lower value 1.01 | S. cerevisiae deletion strains, locus YNL307C, strain MCK1, stronger effect = lower value 1 | S. cerevisiae deletion strains, locus YNR052C, strain pop2, stronger effect = lower value 0.994 | S. cerevisiae deletion strains, locus YOL012C, strain htz1 0.868 | S. cerevisiae deletion strains, locus YOL147C, strain pex11, stronger effect = lower value 0.993 | [6] 1.01 | S. cerevisiae deletion strains, locus YOR069W, strain VPS5, stronger effect = lower value 1.01 | S. cerevisiae deletion strains, locus YOR136W, strain idh2, stronger effect = lower value 0.997 | S. cerevisiae deletion strains, locus YOR144C, strain elg1, stronger effect = lower value 0.992 | S. cerevisiae deletion strains, locus YOR184W, strain ser1, stronger effect = lower value 1.03 | S. cerevisiae deletion strains, locus YOR316C, strain cot1, stronger effect = lower value 0.995 | S. cerevisiae deletion strains, locus YPR119W, strain clb2, stronger effect = lower value 0.989 | S. cerevisiae deletion strains, locus YPR141C, strain kar3, stronger effect = lower value 0.999 | S. cerevisiae deletion strains, locus YPR163C, strain tif3, stronger effect = lower value 1.01 | S. cerevisiae deletion strains, locus YPR167C, strain met16, stronger effect = lower value 0.997 | S. cerevisiae deletion strains, strain wtn01, stronger effect = lower value 0.981 | S. cerevisiae strains, strain wild type, stronger effect = lower value 1.01

CC(C)c1ccc(N2C=Nc3ccc(C(C)C)cc3C2)cc1
inactive: S. cerevisiae deletion strains, locus YAR019C, strain CDC15, stronger effect = lower value 0.998 | S. cerevisiae deletion strains, locus YBL105C, strain PKC1, stronger effect = lower value 0.995 | S. cerevisiae deletion strains, locus YBR135W, strain CKS1, stronger effect = lower value 0.997 | S. cerevisiae deletion strains, locus YBR136W, strain MEC1, stronger effect = lower value 0.995 | S. cerevisiae deletion strains, locus YBR160W, strain CDC28, stronger effect = lower value 1 | S. cerevisiae deletion strains, locus YDL017W, strain CDC7, stronger effect = lower value 1 | S. cerevisiae deletion strains, locus YDL028C, strain MPS1, stronger effect = lower value 1.01 | [3] 1 | S. cerevisiae deletion strains, locus YDL108W, strain KIN28, stronger effect = lower value 0.993 | S. cerevisiae deletion strains, locus YDL132W, strain cdc53, stronger effect = lower value 0.995 | S. cerevisiae deletion strains, locus YDL214C, strain PRR2, stronger effect = lower value 0.971 | S. cerevisiae deletion strains, locus YDR052C, strain DBF4, stronger effect = lower value 1 | S. cerevisiae deletion strains, locus YDR054C, strain cdc34, stronger effect = lower value 0.992 | S. cerevisiae deletion strains, locus YDR226W, strain ADK1, stronger effect = lower value 0.984 | S. cerevisiae deletion strains, locus YDR477W, strain SNF1, stronger effect = lower value 0.97 | S. cerevisiae deletion strains, locus YER123W, strain YCK3, stronger effect = lower value 0.934 | S. cerevisiae deletion strains, locus YER133W, strain GLC7, stronger effect = lower value 0.968 | S. cerevisiae deletion strains, locus YFL009W, strain cdc4, stronger effect = lower value 1 | S. cerevisiae deletion strains, locus YFL029C, strain CAK1, stronger effect = lower value 1 | S. cerevisiae deletion strains, locus YFR003C, strain YPI1, stronger effect = lower value 1 | S. cerevisiae deletion strains, locus YFR019W, strain FAB1, stronger effect = lower value 0.942 | S. cerevisiae deletion strains, locus YFR028C, strain CDC14, stronger effect = lower value 0.987 | S. cerevisiae deletion strains, locus YGR040W, strain KSS1, stronger effect = lower value 0.973 | S. cerevisiae deletion strains, locus YGR052W, strain FMP48, stronger effect = lower value 1.09 | S. cerevisiae deletion strains, locus YGR092W, strain DBF2, stronger effect = lower value 1.01 | [4] 0.898 | S. cerevisiae deletion strains, locus YHR079C, strain IRE1, stronger effect = lower value 0.988 | S. cerevisiae deletion strains, locus YHR082C, strain KSP1, stronger effect = lower value 1.04 | S. cerevisiae deletion strains, locus YHR205W, strain SCH9, stronger effect = lower value 0.975 | S. cerevisiae deletion strains, locus YIL147C, strain SLN1, stronger effect = lower value 1 | [5] 0.953 | S. cerevisiae deletion strains, locus YJL128C, strain PBS2, stronger effect = lower value 0.982 | S. cerevisiae deletion strains, locus YJL157C, strain FAR1, stronger effect = lower value 0.995 | S. cerevisiae deletion strains, locus YJR016C, strain ILV3, stronger effect = lower value 1 | S. cerevisiae deletion strains, locus YJR066W, strain TOR1 (second series), stronger effect = lower value 0.972 | S. cerevisiae deletion strains, locus YJR066W, strain TOR1, stronger effect = lower value 1 | S. cerevisiae deletion strains, locus YKL048C, strain ELM1, stronger effect = lower value 0.995 | S. cerevisiae deletion strains, locus YKL067W, strain YNK1, stronger effect = lower value 0.963 | S. cerevisiae deletion strains, locus YKL101W, strain HSL1, stronger effect = lower value 0.978 | S. cerevisiae deletion strains, locus YKL193C, strain SDS22, stronger effect = lower value 0.997 | S. cerevisiae deletion strains, locus YKL203C, strain TOR2, stronger effect = lower value 1.02 | S. cerevisiae deletion strains, locus YLR113W, strain HOG1, stronger effect = lower value 0.97 | S. cerevisiae deletion strains, locus YLR133W, strain CKI1, stronger effect = lower value 0.98 | S. cerevisiae deletion strains, locus YLR403W, strain SFP1, stronger effect = lower value 0.988 | S. cerevisiae deletion strains, locus YML070W, strain DAK1, stronger effect = lower value 0.96 | S. cerevisiae deletion strains, locus YMR001C, strain CDC5, stronger effect = lower value 1 | S. cerevisiae deletion strains, locus YMR205C, strain PFK2 (second series), stronger effect = lower value 0.972 | S. cerevisiae deletion strains, locus YMR277W, strain FCP1, stronger effect = lower value 0.989 | S. cerevisiae deletion strains, locus YNL006W, strain LST8, stronger effect = lower value 1.01 | S. cerevisiae deletion strains, locus YNL020C, strain ARK1, stronger effect = lower value 0.987 | S. cerevisiae deletion strains, locus YNL161W, strain CBK1, stronger effect = lower value 1 | S. cerevisiae deletion strains, locus YNL183C, strain NPR1, stronger effect = lower value 0.968 | S. cerevisiae deletion strains, locus YNL207W, strain RIO2, stronger effect = lower value 1.01 | S. cerevisiae deletion strains, locus YNL222W, strain SSU72, stronger effect = lower value 1 | S. cerevisiae deletion strains, locus YNL307C, strain MCK1 (second series), stronger effect = lower value 0.957 | S. cerevisiae deletion strains, locus YOL078W, strain AVO1, stronger effect = lower value 1 | S. cerevisiae deletion strains, locus YOL136C, strain PFK27, stronger effect = lower value 0.964 | [6] 0.999 | S. cerevisiae deletion strains, locus YOR119C, strain RIO1, stronger effect = lower value 1.08 | S. cerevisiae deletion strains, locus YOR231W, strain MKK1, stronger effect = lower value 0.99 | S. cerevisiae deletion strains, locus YOR329C, strain SCD5, stronger effect = lower value 0.998 | S. cerevisiae deletion strains, locus YPL031C, strain PHO85, stronger effect = lower value 0.973 | S. cerevisiae deletion strains, locus YPL153C, strain RAD53, stronger effect = lower value 0.983 | S. cerevisiae deletion strains, locus YPL204W, strain HRR25, stronger effect = lower value 0.949 | S. cerevisiae deletion strains, locus YPL209C, strain IPL1, stronger effect = lower value 1 | S. cerevisiae deletion strains, locus YPL256C, strain CLN2, stronger effect = lower value 0.97 | S. cerevisiae deletion strains, locus YPR025C, strain CCL1, stronger effect = lower value 1 | S. cerevisiae deletion strains, locus YPR106W, strain ISR1, stronger effect = lower value 0.998 | S. cerevisiae deletion strains, locus YPR111W, strain DBF20, stronger effect = lower value 0.985 | S. cerevisiae deletion strains, strain NNK1, stronger effect = lower value 1.01 | S. cerevisiae deletion strains, strain TSCII, stronger effect = lower value 1.01

— PubChem BioAssay AID1159580 (chemical genetic matrix, 2015)
